High-throughput results: PubChem BioAssay, several laboratories
MEKK2mut PB1 HTS – signal of MEK5 binding to mutant human MEKK2 PB1 domain; percent response, % at 10 µM; bead flow cytometry, Alexa488-MEK5 binding to MEKK2 mutant; 290,000 compounds, 0.35% hits; in the data active = percent response above about 24%, passing the limit was not always enough
UBC13 polyUb – human UBC13 polyubiquitination inhibition | P61088 | UBC13 polyubiquitin chain formation, TR-FRET | inhibition, % at 20 µM | 330,000 compounds, 0.47% hits; in the data active = inhibition above about 45%, passing the limit was not always enough
Target sequence (P61088 whole entry, looked up): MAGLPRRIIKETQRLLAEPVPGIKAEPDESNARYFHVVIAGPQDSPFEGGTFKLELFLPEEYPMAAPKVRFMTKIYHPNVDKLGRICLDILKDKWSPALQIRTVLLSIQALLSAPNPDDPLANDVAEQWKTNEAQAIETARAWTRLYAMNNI
MEKK3 PB1 HTS – modulators (inhibitors or enhancers) of MEK5 binding to human MEKK3 PB1 domain; Q99759; bead-based flow cytometry, Alexa488-MEK5 binding to MEKK3; actives lie on both sides; 0 = blocked by unlabeled MEK5, 100 = vehicle; binding response (% of control), % at 10 µM; 290,000 compounds, 1.4% hits; AID 1529;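 active = binding response more than 3 SD above or below the average of its plate-row segment, actives on both sides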;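 also: Alexa488 bead fluorescence after subtracting the streptavidin-only scavenger bead signal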
Rce1 inhib – blocks yeast Ras-converting enzyme; yeast membranes, quenched prenylated peptide cleavage fluorescence; calls only; 290,000 compounds, 0.27% hits; AID 2563;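 active = fall in fluorescence gain of 50% or more versus controls, with final raw signal at or below 3038400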;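 also: plate controls were neutral control wells for no effect and wells lacking membranes for full effect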
Target sequence (Q03530 whole entry, looked up): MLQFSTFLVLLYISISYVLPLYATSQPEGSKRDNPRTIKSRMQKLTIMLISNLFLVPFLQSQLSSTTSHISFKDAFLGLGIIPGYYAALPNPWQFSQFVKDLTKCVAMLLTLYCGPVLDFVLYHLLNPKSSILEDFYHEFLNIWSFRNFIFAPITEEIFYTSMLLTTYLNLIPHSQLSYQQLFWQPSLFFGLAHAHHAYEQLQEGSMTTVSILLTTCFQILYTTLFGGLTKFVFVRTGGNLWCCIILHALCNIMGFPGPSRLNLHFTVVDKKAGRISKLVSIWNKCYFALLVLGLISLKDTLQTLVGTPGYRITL
MEKK2wt PB1 HTS – raises or lowers MEK5 binding to wildtype human MEKK2 PB1 domain | bead flow cytometry, Alexa488-MEK5 binding to MEKK2 WT; actives lie on both sides | 290,000 compounds, 1.1% hits | binding response (% of control), % at 10 µM | AID 1531 | Q9Y2U5; in the data active = binding response below about 67% or above about 130%
MEKK2wt confirm – raises or lowers MEK5 binding to wildtype human MEKK2, retest. AID 1892. binding response (% of control), % at 10 µM. bead flow cytometry, Alexa488-MEK5 binding to MEKK2 WT; actives lie on both sides. shares compounds with MEKK3 PB1 HTS. 5,900 compounds, 2.4% hits; in the data active = binding response below about 16% or above about 210%; inactive = in between
MEKK2mut confirm – signal of MEK5 binding to mutant human MEKK2, retest | shares compounds with MEKK3 PB1 HTS | bead flow cytometry, Alexa488-MEK5 binding to MEKK2 mutant | percent response, % at 10 µM | 5,900 compounds, 2% hits | AID 1893; in the data active = percent response mostly above about 71%, no sharp cut-off; inactive = mostly below about 38%;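 also: higher means compound restores mutant binding toward wildtype level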
MEKK3-MEK5 inh – confirmation of inhibitors of MEK5 binding to human MEKK3 | shares compounds with MEKK3 PB1 HTS | bead flow cytometry, Alexa488-MEK5 binding to MEKK3; stronger effect = lower value | binding response (% of control), % at 10 µM | 5,900 compounds, 1.8% hits | AID 1894;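 active = binding response below 72% of control, or above a set upper limit, though filed actives all read lower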;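 also: 100% = DMSO only wells and 0% = binding blocked by excess unlabeled MEK5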
An asterisk follows results filed as active; i = inactive; nt = no result shown; + = active, no number; [ ] = dose if it differs, or a comment. Sampled rows, rich in hits. Any-hit rate of the full collection: about 2.5%.

SMILES	MEKK2mut PB1 HTS	UBC13 polyUb	MEKK3 PB1 HTS	Rce1 inhib	MEKK2wt PB1 HTS	MEKK2wt confirm	MEKK2mut confirm	MEKK3-MEK5 inh
Cc1ccc(-c2nc3ccccc3nc2NN)cc1	-18.0	3.0	93.0	i	85.0	nt	nt	nt
O=c1[nH]n2c(=O)c3c([nH]c2c1N=Nc1cccc(Cl)c1)CCCC3	4.0	-77.8	48.0*[inhibitor]	i	58.0	106.0	7.0	104.0
O=C(/C=C/c1ccccc1)N1CCN(c2c(Cl)cccc2[N+](=O)[O-])CC1	-3.0	8.4	99.0	i	96.0	nt	nt	nt
O=[N+]([O-])c1cc(S(=O)(=O)N2CCCC2)ccc1NCCc1ccccc1	-1.0	2.9	97.0	i	96.0	nt	nt	nt
COc1ccc(-c2noc(-c3ccccc3C(=O)Nc3cccnc3)n2)cc1	26.0*	-10.8	100.0	i	98.0	102.0	3.0	107.0
COc1nc(-c2ccccc2)ccc1-c1noc(-c2ccccc2)n1	1.0	14.9	105.0	i	100.0	nt	nt	nt
CN(C)CC(C)(C)CNC(=S)NCc1ccc2c(c1)OCO2	3.0	8.8	128.0*	+	104.0	99.0	3.0	106.0
CN(C)CCCN(C(=O)c1ccc(S(=O)(=O)N2CCOCC2)cc1)c1nc2ccc(F)cc2s1	-1.0	-4.8	92.0	i	106.0	nt	nt	nt
Cc1ccc(Nc2c(-c3ccccc3O)nc3ncccn23)cc1	28.0	-6.0	130.0*	i	108.0	96.0	-1.0	98.0
N#Cc1cc([N+](=O)[O-])cnc1NCC(O)CO (configuration not stated)	-18.0	3.4	2.0*[inhibitor]	i	2.0*[inhibitor]	103.0	4.0	101.0
CCOC(=O)CNc1nc(Cl)nc(NC(C)(C)C)n1	2.0	7.1	130.0*	i	119.0	102.0	0.0	96.0
O=C(c1ccc(Br)o1)N1CCN(Cc2ccccc2Cl)CC1	0.0	0.5	99.0	i	100.0	nt	nt	nt
O=S(=O)(c1ccc(-c2ccon2)s1)N1CCN(c2ccccn2)CC1	4.0	-0.5	100.0	i	98.0	nt	nt	nt
CCOc1ccccc1CN1CCC(n2nccc2NC(=O)CCCc2ccccc2)CC1	14.0	15.3	101.0	i	131.0	nt	nt	nt
CCOc1cc(/C=N/NC(=O)CSc2nnc(C)s2)ccc1OCc1ccccc1Cl	-1.0	-14.2	132.0*	i	101.0	106.0	3.0	102.0
C=CCn1c(SCC(=O)NC2CCCCC2)nnc1-c1sc(N)nc1C	-13.0	-8.5	3.0*[inhibitor]	i	3.0*[inhibitor]	97.0	2.0	104.0
O=C(CN1CCN(CC(=O)Nc2ccccc2Cl)CC1)NCC1(N2CCOCC2)CCCCC1	nt	14.6	nt	nt	nt	nt	nt	nt
COc1cc(O)c(C(CCN2CCN(c3ccccc3)CC2)c2ccc(N(C)C)cc2)c(OC)c1 (configuration not stated)	9.0	22.7	123.0	i	151.0*	143.0	19.0	104.0
COc1cc(NC(=O)C/C(C)=N/NC(=O)Cc2ccc(Cl)cc2)c(OC)cc1Cl	34.0	8.7	107.0	i	117.0	nt	nt	nt
Cc1ccc(-c2nc(NCCN3CCOCC3)c3ccccc3n2)cc1	-6.0	5.7	72.0*[inhibitor]	i	88.0	101.0	2.0	97.0
CCOCCCNC(=O)c1cc2c(-c3ccc(Cl)cc3)nn(C)c2s1	7.0	28.6	116.0	i	125.0	nt	nt	nt
COc1ccc(C(=O)Nc2ccc(NC(=O)c3cnccn3)cn2)cc1	1.0	-7.3	96.0	i	97.0	nt	nt	nt
Cc1ccc(NC(=O)COC(=O)C2(c3ccc(Cl)cc3)CCCC2)cc1	1.0	-1.9	153.0*	i	121.0	103.0	3.0	103.0
CCCCn1c(-c2ccc(C(C)(C)C)cc2)nc2cc3[nH]c(=O)c(C(C)C)nc3cc21	-11.0	-7.0	93.0	i	69.0*[inhibitor]	83.0	-6.0	96.0
CCOC(=O)c1nn(-c2ccccc2C)c(=O)cc1OCC(=O)Nc1cccc(OC)c1	nt	-7.8	nt	i	nt	nt	nt	nt
